Assay results published in PubChem BioAssay AID588342 (National Center for Advancing Translational Sciences (NCATS), 2011).
In all, about 360,000 compounds went through this assay and about 25,000 (6.9%) were called active. Roughly 9% stayed inconclusive and do not appear here. This is one part of a sample in which actives are shown more often than they occur. Unmarked numbers belong to inactive results. Calls follow the shape of the dose curve; as a rule, active = well fitted inhibition curve with a large enough effect; inconclusive = small, poorly fitted or top-dose-only effect; inactive = flat fitted curve, though single readings scatter.

What follows are compounds tested against Luciferin 4-monooxygenase (Photinus pyralis) (UniProt P08659) (assay: qHTS profiling assay for firefly luciferase inhibitor/activator using purifed enzyme and Km concentrations of substrates (counterscreen for miR-21 project)). Conditions: purified FLuc, luminescence inhibition; series mostly up to 57.5 µM; activity change, negative = inhibition: at the top concentration.
Description: MLPCN Grant: 1 R21 NS059478-01 (miR-21 grant) Assay Provider: NCGC NCGC Assay Overview: Firefly (Photinus pyralis) luciferase is one of the most commonly used transcriptional reporters for a number of reasons. It is considered one of the more dynamically responsive reporters -that is, responsive to changes in reporter transcription - as it requires no post-translational modifications and is enzymatically active directly after protein synthesis (Wood, 1998). Additionally, the half-life of the luciferase protein is short relative to other reporter-gene products (Wood, 1995). Whereas reporters with long half-lives potentially allow for increased signal due to accumulation of reporter-gene product, once accumulated in the cell, dynamic changes in reporter-gene expression may be difficult to detect(Fan and Wood, 2007; Almond et al., 2004). It has been shown that wild-type P. pyralis luciferase has a half-life of approximately […] hours in mammalian cells (Thompson et al., 1991). Firefly luciferase reporter-gene assays are also generally considered one of the most sensitive assay types (Wood, 1995; Wood, 1998). Although light produced in a bioluminescence reaction is of lower intensity than that produced during fluorescence emission, this is offset by little to no background light inherent to luminescent assays. Thus the luciferase reporter can be expressed at much lower levels than fluorescent proteins while still providing robust signal. # However, it was initially observed, in 1991, by Thompson et al., that compounds that resemble the substrates of firefly luciferase (FLuc) can act as competitive inhibitors of the enzyme, and that these compounds, upon interaction with luciferase in the cell, can actually stabilize the protein and increase its half-life. Accumulated intracellular FLuc protein can be measured as an increase in luminescence signal, upon addition of detection reagents (which contain high concentrations of FLuc substrates) commonly used in high-throughput screening. In cell-based reporter gene assays that use FLuc as the reporter gene to quantitate the potential influence of a given compound against the target biology, this apparent increase in luminescence can mistakenly be interpreted as identification of a compound that is active against the target of interest. This is the case for the miR-21 FLuc reporter gene assay used to identify inhibitors of the miR-21 pathway (PubChem AID 2289) - compounds of interest will inhibit miR-21 biogenesis/expression or activity, and are identified by causing an increase in luminescence, due to increased FLuc translation. However, FLuc inhibitory compounds that stabilize the FLuc protein will give an identical read-out, making it difficult to distinguish compounds that are active against the target from those active against FLuc. Previous profiling work to determine the prevalence of compounds that affect FLuc enzymatic activity (PubChem AID 411) identified that ~3% of the MLSMR library (then at ~72K) inhibited FLuc. […] Since the MLSMR had grown to ~350K compounds, and since it was expected that a significant percentage of compounds found active in the miR-21 FLuc assay would be FLuc inhibitors, the library was screened for activity against FLuc using a biochemical assay of purified FLuc and KM concentrations of FLuc substrates (D-luciferin and ATP).
NCGC Assay Protocol Summary: Reagents: 50mM Tris acetate, pH 7.5; 10mM Mg acetate; 10uM D-luciferin (Sigma #L9504); 10uM ATP; 0.01% Tween-20; 0.05% BSA; 10nM P. pyralis luciferase (Sigma #L9506) Control compounds used were two known firefly luciferase inhibitors (compounds (2) and (5) in Auld et al., 2010), and DMSO. […]
Also: nearly all actives have a fitted effect of over 55% in size.
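For activity change, negative = inhibition in this document: plate controls were vehicle for no effect and reference inhibitor for full effect.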

Chain of Luciferin 4-monooxygenase (Photinus pyralis) (P08659 whole entry, looked up): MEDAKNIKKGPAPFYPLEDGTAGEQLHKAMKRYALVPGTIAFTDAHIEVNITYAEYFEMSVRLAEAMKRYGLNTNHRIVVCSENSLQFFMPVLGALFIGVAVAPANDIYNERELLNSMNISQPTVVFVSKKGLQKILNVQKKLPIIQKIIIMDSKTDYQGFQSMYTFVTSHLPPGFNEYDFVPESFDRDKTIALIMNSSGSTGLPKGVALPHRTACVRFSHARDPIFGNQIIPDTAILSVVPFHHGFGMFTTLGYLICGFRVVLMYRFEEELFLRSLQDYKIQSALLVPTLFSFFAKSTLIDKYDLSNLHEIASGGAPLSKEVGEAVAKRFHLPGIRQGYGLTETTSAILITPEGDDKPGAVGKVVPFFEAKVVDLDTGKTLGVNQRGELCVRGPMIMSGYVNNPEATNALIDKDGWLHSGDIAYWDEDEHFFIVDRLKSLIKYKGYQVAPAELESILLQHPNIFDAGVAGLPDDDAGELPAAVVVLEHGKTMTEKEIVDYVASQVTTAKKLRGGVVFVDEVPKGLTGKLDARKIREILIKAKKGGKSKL

| SMILES | activity change, negative = inhibition [%] | Potency |
| --- | --- | --- |
| Cc1cccc(C(=O)NCC(=O)OCC(=O)N(C)CC(=O)Nc2ccccc2Cl)c1 | 5.48 |  |
| CSCCC(NC(=O)c1ccco1)C(=O)NCCc1ccc(F)cc1 (centres undefined) | -2.58 |  |
| Cc1nn(-c2ccccc2)c(-n2cccc2)c1C(=O)O | -0.636 |  |
| CCOc1cccc(CNC(=O)c2ccc(N3CCCC3)c(NC(=O)Nc3ccccc3CC)c2)c1 | 0.552 |  |
| COc1cccc2cc(C(=O)NCc3ccc(C)cc3)c(=N)oc12 |  | 5.36 µM (active) |
| CCOC(=O)N1CCN(C(=O)CNC(=O)Cc2ccc(Cl)cc2)CC1 | 2.66 |  |
| Cc1ccc(/C=C(\C#N)C(=O)Nc2cc(C)ccc2C)cc1 | -2.09 |  |
| CCC(=O)N1CCc2cc(S(=O)(=O)NC(Cc3ccccc3)C(=O)NCc3ccc(C)cc3)ccc21 (centres undefined) | -1.03 |  |
| CC1CCCN(c2ccc(C(=O)NCCc3ccccc3)cn2)C1 (centres undefined) |  | 7.57 µM (active) |
| O=C(O)c1cscn1 | -0.163 |  |
| CCN(CC)c1ccc(C2C(C(N)=O)=C(C)Nc3nc(SCc4ccccc4)nn32)cc1 (centres undefined) | -0.212 |  |
| O=C(Nc1c(C(=O)N2CCN(c3ccc(F)cc3)CC2)oc2ccccc12)c1ccco1 | -7.89 |  |
| Cn1nccc1NC(=O)CC(CC(=O)O)c1ccccc1 (centres undefined) | -0.627 |  |
| O=CN1CCN(C(=O)c2ccc3c(c2)OCO3)CC1 | -6.7 |  |
| Cc1cc(C)c(NC(=O)CSc2nc3nccnc3c(=O)n2CCc2c[nH]c3ccccc23)c(C)c1 | 1.53 |  |
| Cc1ccc(S(=O)(=O)N2CCOCC2)cc1NC(=O)COC(=O)c1cnccn1 | 4.43 |  |
| CC(NS(=O)(=O)c1ccc(OCC(=O)N2CCCC2)cc1)c1ccccc1 (centres undefined) | 2.33 |  |
| CCOc1ccc(S(=O)(=O)Nc2ccc(S(=O)(=O)Nc3cc(OC)ccc3OC)cc2)cc1 | 1.85 |  |
| CC(CO)NCC12CC3CC(CC(C3)C1)C2 (centres undefined) | 0.574 |  |
| COCCn1c(SCC(=O)Nc2cc(Cl)ccc2OC)nc2c(c1=O)SC(C)C2 (centres undefined) |  | inactive |
| COc1cccc(C2Nc3cccc4cccc(c34)N2)c1 |  | 26.9 µM (active) |
| O=C(CSc1ncnc2sccc12)N1CCN(C(=O)c2cccs2)CC1 | -7.48 |  |
| Cc1ccc(S(=O)(=O)c2nc(-c3cccs3)oc2N2CCCCC2)cc1 | -14 |  |
| CCCCN(Cc1ccccc1)C(=O)C1CCN(Cc2sccc2C)CC1 | -2.08 |  |
| Cc1cc(C)cc(Nc2ncnc3onc(-c4ccc(F)cc4)c23)c1 | 0.145 |  |
| COc1ccc(-n2cnc3cc(NCc4ccco4)ccc32)cc1 |  | 7.57 µM (active) |
| Cc1ccccc1Cn1nc(C)c(NC(=O)c2cc(-c3ccc(F)cc3)on2)c1C | 3.35 |  |

| SMILES | activity change, negative = inhibition [%] | Potency |
| --- | --- | --- |
| Cc1c(C(=O)Nc2cccc(-c3nnc4n3CCCCC4)c2)oc2ccccc12 |  | 19 µM (active) |
| Cc1ccsc1/C=N/Nc1ccc(Cl)nn1 | -19.8 |  |
| O=C(c1ccccc1)c1ccc(C(=O)N2CCN(c3ccccc3)CC2)cc1 | 4.16 |  |
| Cn1nc(C(C)(C)C)c(NC(=O)c2sccc2Cl)c1C(C)(C)C | -1.09 |  |
| COC(=O)CC1=NN(c2nc(C)cc(C)n2)C(=O)C1 | -2.4 |  |
| Cc1cc(OC(=O)c2ccccc2Cl)ccc1N1C(=O)CCC1=O |  | 5.36 µM (active) |
| CCC(=O)NC(=S)Nc1ccc(NC(=O)c2ccco2)c(Cl)c1 | -5.91 |  |
| O=C(COC(=O)CCCN1C(=O)c2cccc3cccc(c23)C1=O)NC1CCS(=O)(=O)C1 (centres undefined) | 1.69 |  |
| Cc1cccc(NC(=O)C2CC(=O)OC23CCCC3)c1 (centres undefined) | 2.02 |  |
| CC(NC(=O)COC(=O)c1cc(=O)[nH]c2ccccc12)c1ccccc1 (centres undefined) | -7.16 |  |
| CCOC(=O)c1c(NC(=O)/C=C/c2ccc(OC)cc2)sc2c1CCC(C)C2 (centres undefined) | -4.98 |  |
| COc1ccc(S(=O)(=O)NCc2cccn2Cc2cccc(C)c2)cc1 | -0.767 |  |
| CCCN1CCN(CCCNC(=O)Cn2nc(CC)n3c(cc4occc43)c2=O)CC1 | -5.38 |  |
| Cc1ccc(S(=O)(=O)NCCC(=O)Nc2ccc(C)c(Cl)c2)cc1C | 4.43 |  |
| C=CCc1cccc2cc(C(=O)OCC)c(=O)oc12 | -15.5 |  |
| CCOC(=O)c1ccc(NC(=O)CC2C(=O)N(c3cccc(OC)c3)C(=O)N2C2CCCCC2)cc1 (centres undefined) | -2.48 |  |
| COc1ccc(-n2ccn(CC(=O)Nc3ccc(C)c(C)c3)c(=O)c2=O)cc1OC | -7.6 |  |
| CC(=O)N/N=C(\C)c1ccc(Br)cc1Br | 1.38 |  |
| CC(C)c1ccc(Nc2nnc(SCC(=O)c3nnc(-c4ccccc4)o3)s2)cc1 |  | 10.7 µM (active) |
| CCn1ccnc1CN(C)C(=O)c1cc(COc2ccc(-n3cncn3)cc2)on1 | 0.919 |  |
| O=C(Nc1nc2ccc([N+](=O)[O-])cc2s1)c1ccncc1 |  | 1.07 µM (active) |
| O=C(N/N=C/c1c(Cl)[nH]c2ccccc12)c1sc2ccccc2c1Cl |  | 19 µM (active) |
| Cc1ccc(-n2cc3ccc([N+](=O)[O-])cc3n2)cc1 |  | 0.953 µM (active) |
| CC(=O)c1ccc(NC(=O)c2nc(-c3ccc(C)cc3)n3c2CCCCC3)cc1 | -5.49 |  |
| CCc1noc(C)c1C(=O)NNC(=O)c1ccc(F)cc1 | 6.73 |  |
| O=C(CSc1nc2ccccc2nc1Cc1ccccc1)N1CCCCC1 | -17.9 |  |
| CCCCc1nn2c(=O)cc(COC(=O)c3cccc(NC(=O)COc4ccccc4)c3)nc2s1 | -7.88 |  |
